# Laboratory results from PubChem BioAssay.
# Unmarked numbers belong to inactive results. The list shows a part of the results. The source made the active and inactive calls.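 How the source made its calls, unless noted: active means inhibition above the mean over all tested compounds plus 3 SD, which no compound reached; inactive means the rest.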
# Tests used:
# [1] = biological target: Nuclear receptor coactivator 3 (Homo sapiens) (UniProt Q9Y6Q9); assay: NCOA3 GAL4-fusion reporter inhibition – cell-based, luminescence, quadruplicate, confirmation (AID 588792;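 active means mean inhibition over 43.08%, the solvent-only control mean plus 3 SD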;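 further: 0% = DMSO treated cells and 100% = gossypol at 36 µM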); conditions: HEK293 GAL4-SRC3 luciferase reporter, at 3.6 µM, active compounds read high
# Chain of Nuclear receptor coactivator 3 (Homo sapiens) (Q9Y6Q9 whole entry, looked up, the tested form may be a part): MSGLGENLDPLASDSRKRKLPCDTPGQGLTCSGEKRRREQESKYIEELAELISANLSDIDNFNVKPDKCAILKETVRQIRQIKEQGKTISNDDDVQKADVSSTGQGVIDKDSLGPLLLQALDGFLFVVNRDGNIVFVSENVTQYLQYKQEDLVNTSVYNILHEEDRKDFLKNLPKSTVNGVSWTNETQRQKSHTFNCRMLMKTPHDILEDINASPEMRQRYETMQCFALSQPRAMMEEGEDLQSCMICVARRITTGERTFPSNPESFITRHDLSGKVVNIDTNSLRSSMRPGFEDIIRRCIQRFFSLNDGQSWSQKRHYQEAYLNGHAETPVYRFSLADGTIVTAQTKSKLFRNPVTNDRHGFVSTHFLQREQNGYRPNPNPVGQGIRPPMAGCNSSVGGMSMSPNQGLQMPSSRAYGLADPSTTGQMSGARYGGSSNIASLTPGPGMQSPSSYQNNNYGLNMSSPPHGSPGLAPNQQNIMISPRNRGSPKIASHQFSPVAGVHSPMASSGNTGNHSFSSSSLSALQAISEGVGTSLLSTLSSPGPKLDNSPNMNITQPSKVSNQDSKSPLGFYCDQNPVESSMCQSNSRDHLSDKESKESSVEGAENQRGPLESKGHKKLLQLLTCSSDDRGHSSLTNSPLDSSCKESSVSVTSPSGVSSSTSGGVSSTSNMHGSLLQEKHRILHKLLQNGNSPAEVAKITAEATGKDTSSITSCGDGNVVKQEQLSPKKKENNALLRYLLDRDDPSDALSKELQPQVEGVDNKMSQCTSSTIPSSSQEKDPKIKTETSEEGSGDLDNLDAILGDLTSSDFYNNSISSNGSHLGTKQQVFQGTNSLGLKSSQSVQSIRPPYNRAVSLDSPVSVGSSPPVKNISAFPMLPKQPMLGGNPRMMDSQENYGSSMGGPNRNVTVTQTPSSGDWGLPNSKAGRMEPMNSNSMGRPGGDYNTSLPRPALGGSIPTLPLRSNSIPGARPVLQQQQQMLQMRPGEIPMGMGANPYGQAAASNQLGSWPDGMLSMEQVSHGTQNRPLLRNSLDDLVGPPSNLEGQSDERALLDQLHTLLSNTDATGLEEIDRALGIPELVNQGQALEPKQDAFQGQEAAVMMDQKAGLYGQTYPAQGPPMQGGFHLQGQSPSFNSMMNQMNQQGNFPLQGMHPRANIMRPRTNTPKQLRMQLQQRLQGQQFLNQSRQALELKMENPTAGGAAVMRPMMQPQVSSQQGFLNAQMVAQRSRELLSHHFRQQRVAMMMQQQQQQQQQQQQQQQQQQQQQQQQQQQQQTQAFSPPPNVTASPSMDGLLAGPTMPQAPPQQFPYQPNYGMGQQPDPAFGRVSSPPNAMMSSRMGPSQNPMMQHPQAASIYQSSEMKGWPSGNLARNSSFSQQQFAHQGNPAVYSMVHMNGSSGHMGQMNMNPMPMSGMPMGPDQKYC
# [2] = system: transactivating tegument protein VP16 (Human herpesvirus 1), Gal4-VP16 luciferase reporter; assay: repression of VP16-driven luciferase reporter – cell-based, luminescence, high throughput, counter-screen for SRC3 inhibitor project (AID 588794; in the data active means inhibition above about 30%); conditions: mammalian cells, at 3.6 µM, active compounds read high
# [3] = biological target: Nuclear receptor coactivator 1 (Homo sapiens) (UniProt Q15788); assay: NCOA1 GAL4-fusion reporter inhibition – cell-based, luminescence, quadruplicate, confirmation (AID 588820;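 active means mean inhibition above 46.68%, the untreated control wells mean plus 3 SD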;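 further: 0% = DMSO wells and 100% = gossypol 36 µM treated wells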); conditions: HEK293 GAL4-SRC1 luciferase reporter, at 3.6 µM, active compounds read high
# Chain of Nuclear receptor coactivator 1 (Homo sapiens) (Q15788 whole entry, looked up, the tested form may be a part): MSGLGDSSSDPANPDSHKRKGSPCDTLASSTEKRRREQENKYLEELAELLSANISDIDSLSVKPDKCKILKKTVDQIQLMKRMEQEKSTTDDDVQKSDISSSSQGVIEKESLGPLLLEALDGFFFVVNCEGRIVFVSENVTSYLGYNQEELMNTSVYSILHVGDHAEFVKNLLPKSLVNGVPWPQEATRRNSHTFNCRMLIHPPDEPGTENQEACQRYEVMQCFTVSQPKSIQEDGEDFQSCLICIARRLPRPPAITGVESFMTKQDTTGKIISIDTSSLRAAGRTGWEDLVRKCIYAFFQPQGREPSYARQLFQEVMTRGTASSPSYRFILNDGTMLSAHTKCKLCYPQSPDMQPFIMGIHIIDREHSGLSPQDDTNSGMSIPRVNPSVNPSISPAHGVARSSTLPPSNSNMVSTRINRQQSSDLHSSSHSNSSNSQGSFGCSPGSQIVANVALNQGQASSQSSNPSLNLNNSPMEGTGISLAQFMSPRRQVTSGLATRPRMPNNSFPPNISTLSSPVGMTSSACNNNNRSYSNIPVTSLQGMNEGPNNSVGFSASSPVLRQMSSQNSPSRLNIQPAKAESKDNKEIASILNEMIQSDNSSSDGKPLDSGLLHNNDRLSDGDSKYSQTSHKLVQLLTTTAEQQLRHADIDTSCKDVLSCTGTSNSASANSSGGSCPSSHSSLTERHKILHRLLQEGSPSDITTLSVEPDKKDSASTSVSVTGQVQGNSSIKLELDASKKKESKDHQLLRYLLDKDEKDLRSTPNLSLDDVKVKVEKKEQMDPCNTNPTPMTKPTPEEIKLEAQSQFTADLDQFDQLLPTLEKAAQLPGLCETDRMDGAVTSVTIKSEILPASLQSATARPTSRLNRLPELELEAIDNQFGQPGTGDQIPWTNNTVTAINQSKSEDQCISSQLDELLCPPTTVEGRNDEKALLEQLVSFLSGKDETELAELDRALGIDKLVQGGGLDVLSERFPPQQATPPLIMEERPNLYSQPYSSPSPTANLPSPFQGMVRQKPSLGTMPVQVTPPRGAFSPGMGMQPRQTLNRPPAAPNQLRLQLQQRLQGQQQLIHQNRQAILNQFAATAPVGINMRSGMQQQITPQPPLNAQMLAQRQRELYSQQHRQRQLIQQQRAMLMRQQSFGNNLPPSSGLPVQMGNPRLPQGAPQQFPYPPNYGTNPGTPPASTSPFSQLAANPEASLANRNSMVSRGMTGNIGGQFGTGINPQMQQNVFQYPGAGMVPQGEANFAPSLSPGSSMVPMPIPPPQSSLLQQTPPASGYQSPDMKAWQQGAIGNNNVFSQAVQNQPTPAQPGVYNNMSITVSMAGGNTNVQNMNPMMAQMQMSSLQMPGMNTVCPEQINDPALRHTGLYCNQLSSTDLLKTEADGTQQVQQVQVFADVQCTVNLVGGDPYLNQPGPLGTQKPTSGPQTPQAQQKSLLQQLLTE
# [4] = repression of VP16-driven luciferase reporter – cell-based, luminescence, high throughput, counter-screen for SRC1 inhibitor project (AID 588824; in the data active means inhibition above about 25%); conditions: cell-based VP16 transactivation luciferase luminescence; at 3.6 µM; active compounds read high
# [5] = biological target: Photoreceptor-specific nuclear receptor (Homo sapiens) (UniProt Q9Y5X4); assay: retest of NR2E3-NCOR disrupting agonists – cell-based, luminescence, CHO-S two-hybrid, confirmation (AID 624378;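 active means average inhibition above a cutoff equal to the mean inhibition of all tested compounds plus one SD, cut at about 70% in these data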;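 further: 0% = DMSO in NR2E3 cells and 100% = DMSO in cells lacking NR2E3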); conditions: CHO-S mammalian two-hybrid NR2E3-NCOR, luciferase luminescence; at 3.98 µM; active compounds read high
# Chain of Photoreceptor-specific nuclear receptor (Homo sapiens) (Q9Y5X4 whole entry, looked up): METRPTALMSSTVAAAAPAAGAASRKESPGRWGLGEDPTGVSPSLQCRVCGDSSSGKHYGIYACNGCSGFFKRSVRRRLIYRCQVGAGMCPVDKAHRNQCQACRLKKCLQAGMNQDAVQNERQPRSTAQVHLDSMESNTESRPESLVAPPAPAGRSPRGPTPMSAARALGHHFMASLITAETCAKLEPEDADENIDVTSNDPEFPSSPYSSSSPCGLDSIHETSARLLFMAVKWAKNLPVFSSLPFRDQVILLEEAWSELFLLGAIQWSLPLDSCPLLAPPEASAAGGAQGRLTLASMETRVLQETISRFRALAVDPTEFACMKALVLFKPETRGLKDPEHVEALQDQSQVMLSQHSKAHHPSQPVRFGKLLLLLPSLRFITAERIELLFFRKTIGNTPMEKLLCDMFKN
# [6] = nonselective effects on VP16 transactivation – cell-based, luminescence, CHO-S, high throughput, counter-screen for NR2E3 agonist project, confirmation (AID 624379;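 active means mean inhibition above a cutoff equal to the average over all tested compounds plus one standard deviation, cut at about 70% in these data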;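 further: 0% = DMSO with VP16-transfected cells and 100% = DMSO with cells lacking VP16; higher means less reporter light so more repression of VP16 activity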); conditions: CHO-S GAL4-VP16 luciferase reporter, at 3.98 µM, active compounds read high
# [7] = VP16-driven transactivation reporter suppression – cell-based, luminescence, HEK293, counter-screen for COUP-TFII antagonist project (AID 687007; in the data active means inhibition above about 13%); conditions: HEK293 Gal4-VP16 luciferase reporter, at 8.5 µM, active compounds read high
# [8] = biological target: COUP transcription factor 2 (Homo sapiens) (UniProt P24468); assay: retest of COUP-TFII reporter suppressors – cell-based, luciferase reporter, HEK293, triplicate, confirmation (AID 687008;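 active means mean inhibition over three repeats above a set limit taken from the earlier primary screen, cut at about 38% in these data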;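 further: 100% = cells given the luciferase reporter alone without the COUP-TF2 vector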); conditions: HEK293 NGFI-A luciferase reporter, luminescence; at 8.5 µM; active compounds read high
# Chain of COUP transcription factor 2 (Homo sapiens) (P24468 whole entry, looked up): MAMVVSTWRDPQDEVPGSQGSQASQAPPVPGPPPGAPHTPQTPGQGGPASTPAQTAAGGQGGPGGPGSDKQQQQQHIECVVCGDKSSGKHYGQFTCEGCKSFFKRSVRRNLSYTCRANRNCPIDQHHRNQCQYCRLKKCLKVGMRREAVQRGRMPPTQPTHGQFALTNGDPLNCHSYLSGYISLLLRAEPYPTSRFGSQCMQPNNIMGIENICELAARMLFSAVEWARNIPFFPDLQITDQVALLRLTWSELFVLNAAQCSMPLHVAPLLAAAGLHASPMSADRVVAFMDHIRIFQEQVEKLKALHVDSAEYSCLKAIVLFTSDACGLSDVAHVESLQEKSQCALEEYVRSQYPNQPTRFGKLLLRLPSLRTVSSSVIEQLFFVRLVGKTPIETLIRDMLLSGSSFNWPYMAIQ
# [9] = system: HIV-1 integrase (multimerization); assay: stimulation of HIV-1 integrase oligomerization – biochemical, TR-FRET, counter-screen for LEDGF/p75 integration inhibitor project (AID 1053131; in the data active means activation above about 8.9%); conditions: TR-FRET HIV-1 integrase multimerization, at 7.7 µM, active compounds read high
# [10] = compounds disturbing TR-FRET signal readout – biochemical, HIV-1 IN multimerization, artefact control for LEDGF/p75-dependent integration inhibitor project, confirmation (AID 1053135); conditions: TR-FRET optical interference counterscreen, at 7.7 µM, active compounds read high;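 further: 0% = integrase with antibodies and DMSO and 100% = antibodies without integrase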
# [11] = system: HIV-1 integrase / human LEDGF/p75 complex; assay: blockers of LEDGF/p75-dependent integrase activity – biochemical, TR-FRET, confirmation (AID 1053136; in the data active means inhibition above about 14%); conditions: TR-FRET LEDGF/p75-dependent HIV-1 integration, at 3.7 µM, active compounds read high
# [12] = reduced OD of V66 E. coli with T4 gene 2 phage – absorbance, RecBCD inhibitor project, confirmation (AID 651982;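 active means mean inhibition over triplicates exceeding the hit threshold derived in the original primary screen, cut at about 11% in these data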); conditions: E. coli V66 + T4 2- phage, growth OD; at 11.9 µM; active compounds read high
# [13] = bacterial growth inhibition – absorbance, high throughput, counter-screen for RecBCD inhibitor project (AID 651983; in the data active means inhibition above about 20%;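 further: E. coli strain V66 grown with compound alone and no phage infection; 0% = bacteria with DMSO vehicle only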); conditions: E. coli viability, absorbance (OD) growth; at 11.9 µM; active compounds read high
# [14] = reduced optical density, T4-challenged addAB+ bacteria – absorbance, E. coli V3065, T4 phage, counter-screen for RecBCD inhibitor project, confirmation (AID 651984;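 active means mean inhibition above the solvent-only control wells' mean plus 3 SD, cut at about 22% in these data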;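 further: higher means less bacterial growth from phage killing when AddAB is blocked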); conditions: E. coli expressing H. pylori AddAB + T4 phage, OD growth; at 11.9 µM; active compounds read high; gene 2 mutant T4, recBCD-deleted host
# [15] = BSA probe fluorescence interference – biochemical, TAMRA-labeled BSA, counter-screen for TCR-CD3 interaction inhibitor project (AID 652035; in the data active means inhibition above about 23%;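 further: 0% = buffer low control and 100% = reference high control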); conditions: TAMRA-labeled BSA probe fluorescence counterscreen; at 9.4 µM; active compounds read high
# [16] = system: T-cell receptor (TCR)-CD3 interaction, human; assay: blockers of TCR binding to CD3 – biochemical, fluorescence, TAMRA-labeled TCR probe, confirmation (AID 652036; in the data active means inhibition above about 19%); conditions: TAMRA-labeled TCR probe fluorescence binding assay; at 9.4 µM; active compounds read high
# [17] = reduced OD of T4-infected AddAB+ E. coli – absorbance, E. coli V3065, T4 phage, triplicate, AddAB inhibitor project, confirmation (AID 488942;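 active means mean inhibition above a set limit taken from the earlier primary screen, cut at about 13% in these data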;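 further: higher means less bacterial growth since AddAB block lets phage replicate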); conditions: E. coli V3065 expressing H. pylori AddAB, at 11.9 µM, active compounds read high, T4 phage with gene 2 nonsense mutations
# [18] = reduced OD of phage-infected RecBCD+ V66 E. coli – absorbance, mutant T4 phage, counter-screen for AddAB inhibitor project (AID 488955;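 active means mean inhibition above the mean of solvent-only control wells plus 3 SD, cut at about 4% in these data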;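 further: optical density read after an 18 h incubation at 37 °C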); conditions: OD growth, at 11.9 µM, active compounds read high
# [19] = bacterial growth inhibitors – absorbance, counter-screen for AddAB inhibitor project, confirmation (AID 488956; in the data active means inhibition above about 25%); conditions: bacterial viability, absorbance (AddAB counterscreen); at 11.9 µM; active compounds read high
# [20] = biological target: (Lyso)-N-acylphosphatidylethanolamine lipase (Mus musculus) (UniProt Q8VD66); assay: mouse ABHD4 hydrolase blockers, triplicate – biochemical, fluorescence polarization, confirmation (AID 720658;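 active means mean inhibition across replicates above the hit cutoff set in the primary screen, cut at about 30% in these data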;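 further: 0% = wild-type ABHD4 with DMSO and 100% = catalytically dead S159A mutant with DMSO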); conditions: purified mABHD4, FP-Rh probe fluorescence polarization; at 8.92 µM; active compounds read high
# Chain of (Lyso)-N-acylphosphatidylethanolamine lipase (Mus musculus) (Q8VD66 whole entry, looked up): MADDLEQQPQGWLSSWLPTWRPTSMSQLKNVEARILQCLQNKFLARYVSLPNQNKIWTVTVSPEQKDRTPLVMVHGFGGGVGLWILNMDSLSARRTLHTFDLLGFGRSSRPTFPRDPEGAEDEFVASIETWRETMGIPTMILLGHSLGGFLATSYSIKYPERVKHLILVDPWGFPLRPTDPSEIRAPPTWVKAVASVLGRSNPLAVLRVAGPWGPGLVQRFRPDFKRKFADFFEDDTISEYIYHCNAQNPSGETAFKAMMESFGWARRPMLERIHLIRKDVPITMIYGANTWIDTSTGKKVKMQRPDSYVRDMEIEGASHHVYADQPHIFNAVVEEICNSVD
# [21] = potentiators of IFN-gamma STAT1 reporter activity – cell-based, HTS, luciferase reporter, confirmation (AID 1262;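 active means activation above a set limit carried over from the earlier primary STAT1 screen, cut at about 140% in these data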;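 further: simple ratio to median IFN-gamma plus DMSO wells so 0% means no light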); conditions: NIH 3T3 STAT1-luciferase reporter, IFN-gamma potentiation, luminescence; at 5.7 µM; active compounds read high; 100% = IFN-gamma EC80 alone, no compound
# [22] = enhancement of NF-kB transcriptional signalling – cell-based, HEK293T, luciferase luminescence, TNF-alpha, counter-screen for STAT1 activator project (AID 1306;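 active means activation above the mean of solvent-only control wells plus 3 SD, set per campaign, cut at about 130% in these data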;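 further: TNF-alpha given at a submaximal dose yielding about 80% of full reporter signal; values are well signal over median control so 100% means no change and 0% no light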); conditions: HEK293T NF-kB luciferase reporter, TNF-alpha stimulated, at 5.7 µM, active compounds read high, 100% = TNF-alpha with vehicle only
# [23] = biological target: Signal transducer and activator of transcription 3 (Homo sapiens) (UniProt P40763); assay: enhancers of IL-6 STAT3 transcription – U3A cells, luciferase, luminescence, counter-screen for STAT1 activator project, confirmation (AID 1316;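 active means activation above the solvent-only control well mean plus 3 SD, set per plate batch, cut at about 110% in these data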;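 further: 0% = no luminescence and 100% = median IL-6 plus DMSO wells; higher means more STAT3 reporter activation so hits are non-selective activators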); conditions: U3A cells STAT3-luciferase reporter, IL-6, luminescence; at 5.7 µM; active compounds read high; 100 = IL-6 alone, no compound effect; cells lack STAT1
# [24] = biological target: Serine protease HTRA1 (Homo sapiens) (UniProt Q92743); assay: confirming inhibition of human HTRA1 – biochemical, fluorescence polarization, confirmation (AID 540248;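 active means mean inhibition over three repeats above a set limit taken from the earlier primary screen, cut at about 37% in these data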;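 further: 0% = HTRA1 with DMSO and 100% = wells lacking HTRA1; inhibitors block probe binding so polarization drops and inhibition rises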); conditions: recombinant HTRA1, FP-rhodamine activity-based probe, at 5.96 µM, active compounds read high
# [25] = system: TLR4-MyD88 interaction (human), BLA complementation; assay: disruptors of TLR4 binding to MyD88 – cell-based, HeLa CL3-4, BLA complementation, FRET ratio, confirmation (AID 941;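 active means mean inhibition across three repeat runs above about 25% carried over from the earlier screen, limit read from the data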;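 further: plate controls were DMSO only for no effect and clavulanic acid blocking BLA at full dose for full effect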); conditions: CCF4 FRET ratio, at 8.4 µM, active compounds read high
# [26] = BLA reporter interference in HeLa cells – cell-based, full-length BLA, CCF4 FRET ratio, artefact control for TLR4-MyD88 binding inhibitor project, confirmation (AID 1237;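 active means mean inhibition over three repeats above about 26% taken from the earlier screen, limit read from the data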;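 further: HeLa cells stably expressing beta-lactamase reporter as counterscreen for TLR4-MyD88 inhibitors; 0% = DMSO and 100% = clavulanic acid full inhibition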); conditions: at 8.4 µM, active compounds read high
# [27] = biological target: Insulin-degrading enzyme (Homo sapiens) (UniProt P14735); assay: cellular IDE Abeta-cleavage inhibition – fluorescence polarization, HEK cells, FAbetaB substrate, confirmation (AID 435028;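 active means mean inhibition across triplicate wells above the cutoff set by the earlier primary insulin-degrading enzyme screen, cut at about 16% in these data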;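 further: 0% = DMSO wells and 100% = 60 µM reference IDE inhibitor Ii1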); conditions: at 5.59 µM, active compounds read high
# Chain of Insulin-degrading enzyme (Homo sapiens) (P14735 whole entry, looked up): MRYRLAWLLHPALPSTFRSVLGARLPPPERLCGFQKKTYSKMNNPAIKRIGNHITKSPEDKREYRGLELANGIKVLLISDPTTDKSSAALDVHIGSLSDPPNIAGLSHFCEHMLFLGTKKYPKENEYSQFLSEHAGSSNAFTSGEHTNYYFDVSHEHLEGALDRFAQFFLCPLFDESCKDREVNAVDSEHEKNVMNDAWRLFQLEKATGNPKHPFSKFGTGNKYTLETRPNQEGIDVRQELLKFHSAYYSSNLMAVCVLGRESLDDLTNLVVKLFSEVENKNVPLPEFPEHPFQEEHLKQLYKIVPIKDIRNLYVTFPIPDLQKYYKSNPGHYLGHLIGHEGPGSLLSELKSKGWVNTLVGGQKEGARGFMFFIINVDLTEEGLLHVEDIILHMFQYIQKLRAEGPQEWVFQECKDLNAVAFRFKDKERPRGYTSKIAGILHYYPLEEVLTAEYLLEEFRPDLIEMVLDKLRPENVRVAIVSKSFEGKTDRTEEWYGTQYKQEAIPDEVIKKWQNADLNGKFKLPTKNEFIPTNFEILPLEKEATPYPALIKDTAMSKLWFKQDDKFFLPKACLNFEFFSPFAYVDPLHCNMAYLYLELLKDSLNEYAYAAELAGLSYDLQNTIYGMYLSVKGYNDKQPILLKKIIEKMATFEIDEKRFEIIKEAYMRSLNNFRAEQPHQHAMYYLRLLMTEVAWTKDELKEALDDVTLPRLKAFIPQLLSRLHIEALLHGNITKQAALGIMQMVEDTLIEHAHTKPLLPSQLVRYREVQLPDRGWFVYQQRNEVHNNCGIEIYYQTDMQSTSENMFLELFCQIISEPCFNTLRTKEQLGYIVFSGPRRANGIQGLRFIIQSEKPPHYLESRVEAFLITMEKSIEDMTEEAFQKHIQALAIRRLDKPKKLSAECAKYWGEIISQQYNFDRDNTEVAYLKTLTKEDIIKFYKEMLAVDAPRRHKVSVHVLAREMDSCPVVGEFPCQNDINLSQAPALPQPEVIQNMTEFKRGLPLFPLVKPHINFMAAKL
# [28] = HEK cell viability loss – luminescence, cytotoxicity control for IDE inhibitor project (AID 449730; in the data active means inhibition above about 22%;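 further: 0% = vehicle wells and 100% = reference cytotoxic drug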); conditions: HEK293 cytotoxicity, ATP luminescence; at 5.59 µM; active compounds read high
# [29] = biological target: Galanin receptor type 2 (Homo sapiens) (UniProt O43603); assay: blockers of human galanin receptor 2 – cell-based, confirmation (AID 866; in the data active means inhibition above about 27%;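 further: cells stimulated with galanin at about its EC80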); conditions: GALR2-expressing cells, antagonist mode, at 4 µM, active compounds read high
# [30] = nonspecific BLA reporter inhibition – CHO NFAT-bla cells, FRET readout, counter-screen for GALR2 antagonist project, confirmation (AID 867;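 active means inhibition above the mean inhibition across tested compounds plus 3 SD, cut at about 27% in these data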;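 further: 0% = 500 nM thapsigargin stimulated wells and 100% = unstimulated BSA only wells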); conditions: beta-lactamase FRET, thapsigargin-stimulated, at 4.2 µM, active compounds read high
smiles,measurement,setting,value
COc1ccc2c(c1)c(=Cc1ccc(N(C)C)cc1)c1cc(-c3ccccc3)[n+](C)n12,inhibition,[1],68.3% (active)
same,inhibition,[2],82% (active)
same,inhibition,[3],69.4% (active)
same,inhibition,[4],83.8% (active)
same,inhibition,[5],99% (active)
same,inhibition,[6],81.4% (active)
same,inhibition,[7],40.1% (active)
same,inhibition,[8],86.4% (active)
same,activation,[9],6.29%
same,inhibition,[10],-22.4%
same,inhibition,[11],-6.4%
O=C(NNC(=O)c1ccccc1O)c1ccccc1O,inhibition,[12],25.8% (active)
same,inhibition,[13],26.4% (active)
same,inhibition,[14],38.9% (active)
same,inhibition,[15],2.97%
same,inhibition,[16],37.8% (active)
same,activation,[9],0.99%
same,inhibition,[10],-4.93%
same,inhibition,[11],62.9% (active)
C=CC1=C(C(=O)O)N2C(=O)[C@@H](NC(=O)/C(=N\OCC(=O)O)c3csc(N)n3)[C@H]2SC1,inhibition,[17],103% (active)
same,inhibition,[18],103% (active)
same,inhibition,[19],104% (active)
same,inhibition,[12],102% (active)
same,inhibition,[13],104% (active)
same,inhibition,[14],104% (active)
same,activation,[9],85.5% (active)
same,inhibition,[10],-430%
same,inhibition,[11],62.9% (active)
O=C1C=CC(=O)N1c1ccc(N2CCCCC2)cc1,inhibition,[20],17.5%
same,activation,[9],1.69%
same,inhibition,[10],-8.48%
same,inhibition,[11],5.47%
COc1ccc(/C=N/Nc2nc3ccccc3c(=O)[nH]2)cc1,activation (% of control),[21],169% (active)
same,activation (% of control),[22],119%
same,activation (% of control),[23],102%
Cc1ccccc1NCC(=O)N/N=C\c1ccc([N+](=O)[O-])s1,inhibition,[15],1.19%
same,inhibition,[16],7.69%
same,activation,[9],-0.2%
same,inhibition,[10],1.03%
same,inhibition,[11],-2.15%
CCC(=O)NC(=Nc1nc2ccccc2s1)NC(=O)CC,activation (% of control),[21],216% (active)
same,activation (% of control),[22],138% (active)
same,activation (% of control),[23],112% (active)
Cc1cc(C(=O)N/N=C/c2ccc(O)c([N+](=O)[O-])c2)c(C)n1-c1ccc(F)cc1,inhibition,[24],120% (active)
same,inhibition,[20],74% (active)
same,activation,[9],14.2% (active)
same,inhibition,[10],-71.4%
same,inhibition,[11],17.8% (active)
C[n+]1ccc(/C=C/c2c[nH]c3ccccc23)cc1,inhibition,[25],26.1% (active)
same,inhibition,[26],42.1% (active)
same,inhibition,[27],42.6% (active)
same,inhibition,[28],13.1%
CCc1ccc2c(c1)C1(NN=C(c3ccccc3)S1)C(=O)N2 (configuration not stated),inhibition,[29],24.4%
same,inhibition,[30],24.7%
same,inhibition,[25],13.3%
same,inhibition,[26],19.7%
same,inhibition,[24],63.9% (active)
